In ChEMBL document CHEMBL4513216, “Probing the Open Global Health Chemical Diversity Library for Multistage-Active Starting Points for Next-Generation Antimalarials” (ACS Infect Dis, 2020) one finds INHIBITION data, which are given here for 68 compounds.

Hit rate of the full screen: of about 69,000 compounds, about 8,600 (12%) showed an effect of 50% or more. For the sample, strong results were picked, then their nearest neighbours and some compounds at random.

In the experiment the test system is Plasmodium berghei. Put plainly: Screen against P. berghei liver stage (PbLuc), transformed with Luciferase, at 10uM. The experiment is classed as functional, HepG2. The following applies: tested at 10 uM.
As to `CC(CNC1CCN(Cc2ccncc2)CC1)c1ccc(F)cc1F` (stereo not drawn), the INHIBITION worked out at -0.275%. Then `O=c1[nH]c2c(-c3ccccn3)nsc2c(=O)n1CC1CC1`, with 7.3%. Then `CCN(C)S(=O)(=O)N[C@H]1CN(c2ccc(F)cn2)C[C@@H]1C(C)C`, with 64.5%; and `CCC(O)CN1CCN(C(=O)c2cnc3n[nH]c(C)c3c2)CC1` (stereo not drawn), with 12.7%. Turning to `O=C1NCC2(CCCN(C(=O)CCn3cnc4ccccc43)CC2)O1` (stereo not drawn), the INHIBITION is listed as 35.8%. Take `Cc1nc(C)c2c(n1)CCN(C(=O)CC1CC1)CC2`: the INHIBITION is listed as 19.9%. Then `Clc1ccccc1C1(c2ccnc(CC3CC3)n2)CCNCC1`, with 43.5%; and `CC(N)Cc1ccccc1Sc1ccccc1` (stereo not drawn), with 24.7%; and `Fc1ccc(CNC2CCN(CCc3ccncc3)CC2)cc1F`, with 21.5%. The figure for `CC(C)N1CCC2(CC1)C[C@@H](O)[C@H](c1ccccc1)NC2=O` is 40%; for `Cc1ccc2nc(-c3cnc(N)nc3)cc(C(=O)N(C)C)c2c1` it is 13.5%; for `O=C1CC(c2ccc(CO)o2)c2cnn(Cc3ccco3)c2N1` (stereo not drawn) it is 67.6%. The figure for `CC(C)n1cc(S(=O)(=O)N2CCCC(N3CCCCC3)C2)cn1` (stereo not drawn) is 2.4%; for `COc1ccc(C[C@H]2CN(Cc3ccoc3)CC[C@H]2OC)cc1` it is 63.3%.

As to `O=C(NCCOc1ncc(Cl)cc1Cl)c1cccnc1`, the INHIBITION was 19.4%. Then `O=C(c1ccc[nH]1)N1CCCC(c2cc(C(F)(F)F)[nH]n2)C1` (stereo not drawn), with 54.4%; and `Cc1nc(CN2CCN(c3nc4c(s3)c(C)nn4C)CC2)cs1`, with 73.9%; and `CCN(CC)S(=O)(=O)NCC1Cc2ccccc2O1` (stereo not drawn), with 7.65%. The figure for `CCn1cnnc1CNC(=O)c1cc(Cl)ccc1O` is -35.1%; for `CCCOc1ccc(CCC(=O)Nc2nonc2C)cc1` it is -11.3%; for `O=C1CC(NS(=O)(=O)c2cccc(F)c2)CN1` (stereo not drawn) it is 10.7%. In the case of `C=C(Br)CN(C)C1CCN(CCc2ccccn2)CC1`, the INHIBITION is reported as -9.37%. Consider `CC(Cn1cccn1)NC(=O)NCc1ccc(C(N)=O)cc1` (stereo not drawn), for which the INHIBITION is -98.8%. The figure for `Cc1cc(C(F)(F)F)nc(CNc2nc(C)nc3c2cnn3C)n1` is 19.4%; for `COc1ccccc1C1(CNc2ncc(S(N)(=O)=O)s2)CC1` it is -10.9%; for `CC(=O)c1c(F)cccc1NCC(O)c1ccc(F)c(F)c1` (stereo not drawn) it is 15.7%. `CC(=O)N(Cc1ncc(C)o1)C1CCN(CCc2cccs2)C1` (stereo not drawn): the INHIBITION is recorded as 12.7%. Turning to `CCc1noc(CN2CCN(C(=O)c3ccccc3F)CC2)n1`, the INHIBITION came to 43.3%. For the compound `Cn1ncc2c1NC(=O)CC2c1ccc(Cl)cc1Cl` (stereo not drawn), the INHIBITION was found to be 34%. Then `O=C(CCNS(=O)(=O)c1ccc(Cl)cc1)NCc1ccoc1`, with -11.6%; and `CO[C@@H]1CCN(c2ncc(F)cn2)[C@@H]2CN(Cc3cccnc3)C[C@@H]21`, with 31.4%. With `COC[C@H]1CCCN1c1nccc(-c2cnn(-c3ccccc3C)c2)n1`, the INHIBITION is 78.5%. Then `Cc1cnc(-n2cnnc2)c(-c2cccc3c2CCNC3)c1`, with 53.3%; and `CCC(=O)N(c1ccc(C(=O)OC)cc1C)C(C)C`, with 20.9%; and `CCn1nc(C)c2c1cnn2CC(=O)Nc1ccc(OC)cc1C`, with 45.4%. On to `O=C(NCc1cccs1)[C@@H]1CC[C@@H]2[C@@H](CCN2CC2CCC2)O1`, for which the INHIBITION turned out to be 30.3%. Take `Cc1ccc(OCCC(=O)NC2CCc3nc(C)cn3C2)cc1` (stereo not drawn): the INHIBITION amounted to 5.53%.

For `CN(Cc1ccccc1)C(=O)CN1CCCCC1Cn1cncn1` (stereo not drawn), the INHIBITION is 25.6%. Then `Cc1nc(-c2ccc(S(=O)(=O)N3CCOCC3)cc2)co1`, with 14.8%; and `COc1cc(F)c(CN2CC[C@@](O)(C3CC3)[C@H](C)C2)cc1OC`, with -39.2%. The figure for `Cc1noc(NCc2cn(C)nc2-c2cccnc2)n1` is 41.5%; for `Cn1nnc2c1CCN(S(C)(=O)=O)C2COCC1CC1` (stereo not drawn) it is 57.1%. The figure for `Cc1nc(N2CCCC2)nc2c1CCN(Cc1ccsc1)CC2` is 4.1%.

Take `CC(O)CN1CCN(C(=O)c2ccn(-c3ccccc3Cl)n2)CC1` (stereo not drawn): the INHIBITION is -12.2%. The figure for `Cc1[nH]c2ccc(Cl)cc2c1CCNc1ncnc2c1CCNC2` is 92.5%; for `O=c1oc2ccccc2n1CCCN1CCCC1c1ccc(O)cc1` (stereo not drawn) it is 6.61%. Regarding `Cc1cnn(CC2CCCN2c2ncnc3ccccc23)c1` (stereo not drawn), the INHIBITION is given as 75.9%. Turning to `CCOCCN1CCC(c2cnccn2)CC1`, the INHIBITION amounted to 32.7%. The figure for `c1csc(-c2noc(C3CN(Cc4ccc5c(c4)CCO5)C3)n2)c1` is 52.5%; for `CCc1noc(C)c1C(=O)N1CCCC1c1c(C)nn(C)c1C` (stereo not drawn) it is 31.8%. The figure for `Cc1n[nH]c(C)c1C1COCCN1c1ncnc2sccc12` (stereo not drawn) is 71.4%; for `Cc1cnc(-c2nc(C3CCN(Cc4ccccc4C)CC3)no2)cn1` it is 19.36%. The figure for `Cc1nn(C)c(C)c1CC(=O)N1CCCC(n2ccnc2)C1` (stereo not drawn) is 44.3%. In the case of `Cc1ccc(C(NC(=O)C2CCC(O)CC2)c2cccnc2)cc1C` (stereo not drawn), the INHIBITION worked out at 7.84%. Then `CNS(=O)(=O)c1ccc(CNC(=O)N(C)CC(O)COC)cc1` (stereo not drawn), with 36.3%; and `CCOc1ccc(C(=O)CCC(=O)NCc2cncn2CC)cc1C`, with -5.59%; and `CN(Cc1ccc(-n2cccn2)cc1)C[C@@H]1CCCN2CCCC[C@H]12`, with 70%. Then `Cc1cc(=O)[nH]c(=O)n1COCc1ccccc1`, with 13.6%; and `CN(C)Cc1ccc(C(=O)N2CCCC(COc3ccc(F)cc3)C2)o1` (stereo not drawn), with 63%. Then `CN1C(=O)CC(c2ccncc2)C12CCN(c1ncccn1)CC2` (stereo not drawn), with 29.4%; and `CCNC(=O)[C@@H]1CCCN1C1(C(=O)NC)CCCCC1`, with 10.5%; and `COCC(=O)N(C)Cc1nc(N2CCCC2)ncc1-c1ccncc1`, with 52%. Turning to `Cc1cnn(CCCNC(=O)NCCS(=O)(=O)Nc2ccccc2)c1`, the INHIBITION was -4.4%. For the compound `CC(=O)CCCC(=O)N(Cc1ccsc1)CC(C)C`, the INHIBITION was found to be 35%. Consider `CC(C)C(=O)NC1COC2(CCN(Cc3cccnc3)CC2)C1` (stereo not drawn), for which the INHIBITION was 16.1%. The figure for `O=C(NC[C@H]1OC[C@@H](NC2CCOCC2)[C@@H]1O)Nc1ccccc1` is 51%; for `Cc1nn2cc(CNc3nccc(CCC(F)(F)F)n3)nc2s1` it is -4.91%. Then `CN(C)C(=O)C1CCN(C2CCN(CC3CC3)CC2)CC1`, with 37.5%.
